Bioassay records as filed in PubChem BioAssay.
NLRP3 yeast inh: NALP3 inflammasome inhibitors in reconstituted yeast, primary screen, luminescence, uHTS | inhibition, % at 10 µM | 0.39% of 330,000 active | Yeast reconstituted NLRP3/ASC/caspase-1, beta-gal luminescence, 24 h;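 active means inhibition of 50% or more; inactive means inhibition below 50%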;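 further: plate controls were induced DMSO wells for no effect and uninduced yeast grown without galactose for full effect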
tim23-1 inh: growth inhibitors of tim23-1 mutant yeast, primary screen, luminescence, uHTS. 1.3% of 330,000 active. inhibition, % at 20 µM. S. cerevisiae tim23-1 growth, BacTiter-Glo luminescence, 24 h;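 active means growth inhibition of the mutant yeast at or above 50%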;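 further: temperature-sensitive mutant grown at 25 °C; plate controls were DMSO-treated mutant yeast for no effect and medium wells lacking yeast for full effect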
NALP1 yeast inh: NALP1 inflammasome inhibitors in reconstituted yeast, colorimetric, S. cerevisiae, triplicate retest; AID 2071, 2009; inhibition, % at 10 µM; S. cerevisiae NALP1/ASC/caspase-1 growth, X-gal OD620, 72 h; 0.61% of 280,000 active; in the data active means inhibition mostly above about 24%, no sharp cut-off; inactive means mostly below about 32%
tim10-1 inh: growth inhibitors of tim10-1 mutant yeast, primary screen, luminescence, uHTS. S. cerevisiae tim10-1 ts strain growth, BacTiter-Glo, 24 h. inhibition, % at 20 µM. 2.2% of 330,000 active;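 active means inhibition of at least 40%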;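 further: mutant grown at 25 °C; 0% = DMSO wells with yeast and 100% = wells holding no yeast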
PfHsp90 yeast 2: growth inhibition of PfHsp90-expressing yeast, primary screen, antimalarial PfHsp90 inhibitor project, S. cerevisiae, BacTiter-Glo luminescence, single point, set 2; BacTiter-Glo ATP, 48 h; yeast lacking PDR1 and PDR3 efflux regulators; inhibition, % at 9.4 µM; 0.32% of 310,000 active; AID 504621, 2011;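 active means every replicate shows inhibition above about 80%, whatever the replicate mean, limit read from the data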;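 further: 0% = DMSO neutral controls and 100% = 20 µM radicicol positive controls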
TIM10 inh: growth inhibitors of isogenic TIM10 control yeast, primary screen, counter-screen for tim10-1 yeast inhibitor project, luminescence, uHTS | S. cerevisiae TIM10 strain growth, BacTiter-Glo luminescence, 24 h | inhibition, % at 10 µM | 1.4% of 330,000 active;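 active means inhibition of 40% or more at the single tested concentration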;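 further: wild-type TIM10 isogenic control strain grown at permissive 25 °C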
tim10-1 conf: growth inhibitors of tim10-1 mutant yeast, confirmation, single concentration, luminescence, S. cerevisiae. shares compounds with tim10-1 inh. S. cerevisiae tim10-1 ts strain growth, BacTiter-Glo, 24 h. inhibition, % at 20 µM. 56% of 7,400 active;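 active means inhibition of yeast growth at or above a set limit in either of two repeat tests at 20 µM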;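 further: tim10-1 mutant grown at permissive 25 °C to find synthetic lethal compounds; 0% = DMSO yeast wells and 100% = medium wells without yeast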
Starred values were filed as active, the others as inactive; · = no result shown; ! = a repeat was not active. An excerpt weighted towards active compounds, which were near 4.2% of everything screened.

SMILES | NLRP3 yeast inh | tim23-1 inh | NALP1 yeast inh | tim10-1 inh | PfHsp90 yeast 2 | TIM10 inh | tim10-1 conf
O/C(=C\c1ccc2ccccc2n1)c1ccncc1 | 26.4 | 19.2 | · | 12.1 | 0.8 | 24.8 | ·
COc1cccc(C(=O)O/N=C(\N)c2ccccn2)c1 | 25.7 | 33.4 | 14.2 | 40.2* | 13.4 | 28.8 | 45.6*
O=C(/C=C/c1ccccc1Cl)c1cccnc1 | -13.9 | 15.3 | 4.6 | 28.7 | 70.8 | 4.4 | ·
N/C(Cc1cccs1)=N\OC(=O)COc1ccc(Cl)cc1Cl | 25.8 | 44.0 | -5.9 | 48.6* | 8.5 | 25.9 | 51.8*
O=C(CNS(=O)(=O)c1c(Cl)cccc1Cl)OCc1csc(-c2ccccc2)n1 | -2.2 | 47.3 | 30.4 | 46.8* | 14.1 | 14.0 | 31.8*
O=C(CSc1cc(Cl)ccc1Cl)NC1CCCC1 | 28.2 | 11.6 | 16.6 | -19.6 | 16.9 | -6.5 | ·
Cn1cccc1/C=C1\CCC/C(=C\c2cccn2C)C1=O | 12.6 | 23.0 | -5.6 | 49.8* | · | 20.3 | 20.8
CCCc1cc(=O)n2nc(N3CCC(C(=O)NCc4ccco4)CC3)sc2n1 | 8.6 | 1.1 | -4.1 | -0.9 | 12.4 | -0.7 | ·
Cc1ccc(-c2csc3ncnc(Nc4ccc(N5CCOCC5)cc4)c23)cc1 | 13.8 | 43.4 | 8.5 | 40.0* | -53.9 | 29.1 | 36.4*
CC(=O)C1=C(C)OC(N)=C(C#N)C1c1cc2cccc(C)c2nc1Cl (stereo not given) | 28.5 | 32.1 | 6.3 | 45.6* | 35.0 | 19.8 | 24.9
COCCCNC(=O)/C(C#N)=C/c1ccc(OCC(=O)O)c(OC)c1 | 7.0 | 1.6 | 13.9 | -4.3 | -15.0 | 9.5 | ·
COc1ccc(NC(=O)c2sc3nc(N4CCCC4)c4c(c3c2N)CC(C)(C)OC4)c(OC)c1 | 12.8 | 9.2 | 3.5 | 25.9 | -2.7 | -1.4 | ·
O=C(C(=O)c1cc(Br)ccc1O)c1cc(Br)ccc1O | · | · | · | · | 22.8 | · | ·
CN(C)CC/C=C1/c2ccccc2Sc2ccc(Cl)cc21 | 46.1 | -19.0 | -0.3 | 40.5*! | -9.6 | 20.2 | 26.9
O=C(COc1ccc(Cl)cc1)OCC(=O)N1CCCc2ccccc21 | 16.3 | 21.7 | 23.3 | 23.1 | -0.4 | 17.9 | ·
Cc1ccc(Sc2ccc([N+](=O)[O-])cc2[N+](=O)[O-])nc1 | 26.0 | 36.3 | 18.2 | 40.3* | -17.9 | 25.6 | 37.3*
O=C(CSc1nnc(-c2cccs2)o1)c1cccs1 | 5.7 | -2.7 | 23.4 | 6.9 | -18.3 | 10.1 | ·
CS(=O)(=O)N(CC(=O)Nc1cccc(F)c1)Cc1ccccc1 | 4.1 | 7.1 | 21.5 | 49.4* | -5.7 | -12.4 | 5.2
O=C(CC1CCCC1)Nc1cc(C(F)(F)F)ccc1-n1cncn1 | 12.4 | 8.2 | · | -2.5 | 2.2 | 5.3 | ·
COc1ccc2[nH]c3c(=O)n(CCCCCC(=O)NCCC(C)C)c(=S)[nH]c3c2c1 | -9.5 | -18.8 | 0.7 | -28.8 | 16.2 | -15.1 | ·
CC(NC(=O)c1ccc(Cl)cc1)C1CC2CCC1C2 (stereo not given) | 32.5 | 11.6 | -1.4 | -4.0 | 12.6 | -24.2 | ·
COc1ccccc1NC(=O)c1ccccc1C(=O)Nc1ccccc1OC | 14.9 | 30.9 | 13.5 | 22.4 | -7.2 | 12.4 | ·
CC(C)(C)n1nnnc1C(c1cccnc1)N(Cc1ccccc1)Cc1cccs1 (stereo not given) | 5.4 | 26.9 | -5.6 | 56.3* | -4.6 | 33.7 | 33.0*
CC(=O)Nc1c2c(nn1-c1ccc(F)cc1)CSC2 | 1.3 | 2.5 | 18.5 | 2.6 | 37.5 | -9.0 | ·
O=S(=O)(Nc1c(O)ccc2ccccc12)c1cccc2ccccc12 | -0.2 | 36.8 | · | 43.9* | -49.6 | 27.0 | 31.7
SMILES | NLRP3 yeast inh | tim23-1 inh | NALP1 yeast inh | tim10-1 inh | PfHsp90 yeast 2 | TIM10 inh | tim10-1 conf
O=C(CN1CCN(S(=O)(=O)c2ccc3ccccc3c2)CC1)Nc1ccc(N2CCOCC2)cc1 | 9.2 | 17.9 | 43.7 | 33.3 | 8.6 | 13.0 | ·
O=C(NCC(=O)N1CCN(c2ncccn2)CC1)c1ccccc1OC(F)F | -10.5 | 16.6 | · | 11.4 | 22.1 | -3.0 | ·
CCN1C(=O)C(CC(=O)Nc2ccc(OC)cc2)N(CCc2ccc(OC)cc2)C1=S (stereo not given) | 7.4 | 48.1 | 14.0 | 47.2* | -5.0 | 4.6 | 31.8*
Cc1nc2ccccc2c2oc(C(=O)N3CC(C)CC(C)C3)cc12 (stereo not given) | 5.1 | 42.1 | 12.5 | 52.2* | -29.2 | 4.9 | -9.0
COc1ccc(/C=C/C(=O)NC(=S)NNC(=O)c2cccnc2)cc1 | 16.9 | -3.5 | -47.9 | 22.0 | 38.2 | 18.6 | ·
CC(=O)NC1=NC(=O)/C(=C/c2cn(C(C)=O)nc2-c2ccccc2)S1 | 5.9 | -1.2 | -1.0 | 4.7 | 19.1 | -20.9 | ·
CCOc1ccc(NC(=O)CN2CCN(S(=O)(=O)c3ccc(Cl)cc3)CC2)cc1 | 7.4 | 37.1 | 7.0 | 40.8* | 23.5 | 10.3 | 21.9
CCc1cc2ccc(OC)cc2nc1SCC(=O)NNC(=O)c1ccco1 | 12.1 | 49.4 | -9.5 | 42.7* | -14.6 | 25.8 | 23.7
COc1cccc(C(=O)O/N=C(\N)c2ccccn2)c1OC | -5.7 | 4.3 | -9.2 | 38.5 | 1.7 | -5.4 | ·
Cn1nnc(NC(=S)NC(=O)c2cc(Cl)ccc2Cl)n1 | 17.1 | 40.7 | -9.6 | 40.7* | 6.9 | 10.8 | 0.3
COc1ccc(Nc2nc(N)c(C(=O)c3ccc(OC)cc3)s2)cc1 | 15.7 | 36.6 | 11.0 | 43.6* | -42.0 | 20.3 | 0.1
Cc1cccc(/C=N\NC(=O)c2ccccc2-n2cccc2)c1 | 20.3 | 38.4 | 15.4 | 32.1 | 1.9 | 31.5 | ·
N/C(=N\OC(=O)COc1cc(Cl)c(Cl)cc1Cl)c1ccccn1 | 39.8 | 16.7 | 20.5 | 34.8 | -13.0 | 27.8 | ·
Clc1cccc(C2Nc3cccc4cccc(c34)N2)c1Cl | 26.0 | 48.5 | 19.7 | 41.7* | 11.4 | 26.4 | 57.7*
CN(c1ccccc1)S(=O)(=O)c1cccc(NS(=O)(=O)c2cccc(C(=O)O)c2)c1 | 1.1 | 11.2 | · | 21.9 | 1.3 | 11.3 | ·
Cc1cc(C)cc(C(=O)NCC(=O)OCC(=O)NCc2ccco2)c1 | -8.3 | 0.8 | -10.4 | -5.9 | 3.1 | 6.8 | ·
O=C(CSc1nc2ccccc2[nH]1)c1ccccc1F | 14.5 | 21.1 | 20.4 | 20.7 | -17.1 | 9.8 | ·
CCOc1c2c(nc3ccc(Cl)cc13)CCC2 | 16.1 | 35.1 | 5.3 | 41.4* | 14.7 | 6.6 | 31.5*
O=C(Nc1ccccc1N1CCN(C(=O)c2ccc(Cl)cc2)CC1)c1cccc([N+](=O)[O-])c1 | 21.2 | 31.9 | 23.8 | 41.6* | 16.5 | 20.1 | 13.3
